Screens: PubChem BioAssay, Sanford-Burnham Center for Chemical Genomics
An excerpt weighted towards active compounds, which were near 4.1% of everything screened.
FAS-TE inh – blocks the thioesterase domain of human fatty acid synthase. recombinant FAS-TE, OMFH fluorogenic substrate, fluorescence endpoint. 0.67% of 360,000 active. AID 602261. P49327. inhibition, % at 15 µM;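 active = compounds whose normalised, plate-corrected inhibition of enzyme fluorescence in the single-dose primary screen is 50% or more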
MPTP inh – permeability transition pore inhibition. isolated mouse mitochondria, Ca2+ swelling absorbance, 30 min. inhibition, % at 10 µM. 1.4% of 360,000 active;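 active = inhibition of 50% or more, scaled per plate between neutral and stimulator controls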
NR3A LBD binder – NR3A (human) ligand-binding domain modulation; Tm shift relative to glycine control, % at 25 µM; 2.5% of 340,000 active; NR3A LBD differential scanning fluorimetry, Tm shift; 0% = protein alone, 100% = glycine-bound protein;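 active = melting temperature shift of at least 10% of the positive control shift, at one fixed dose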
beta cell repl – induces beta-cell replication in MIN6 cells; MIN6 cells proliferation, ATPlite luminescence, 48 h; cells starved in 0.2% serum; 100% = growth in 10% serum; proliferation, % at 10 µM; 0.29% of 330,000 active;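 active = compounds whose signal lies at least 3.5 SD above the mean of all wells on their plate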
pCIP destab – compounds decreasing mouse p/CIP protein stability. AID 1984. Q05BA5. F442A p/CIP-EGFP cells, EGFP fluorescence, 16 h. decrease of EGFP signal, % at 10 µM. 0.01% of 290,000 active;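 active = EGFP signal decrease of at least 30% at 10 µM or well 3 SD below plate mean, unless failing retest; inactive = the rest, including hits failing retest or dose response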
Numbers stand for hits; i = inactive; nt = no result given.

SMILES	FAS-TE inh	MPTP inh	NR3A LBD binder	beta cell repl	pCIP destab
COCCCNC(=O)c1ccccc1SC	i	i	13	i	i
O=C(Nc1ccccc1Cl)Oc1ccc(Cl)cc1Cl	i	i	10.3	i	i
COc1cc(OC)c(OC)cc1/C=N/Nc1nc2ccccc2[nH]1	i	i	i	i	i
COc1ccc(CCNC(=O)c2cccs2)cc1	i	i	31	i	i
Cc1nc(C)c(C(=O)N/N=C/c2c[nH]c3ccccc23)s1	i	i	i	i	i
Cc1nnc(SC(C)C(=O)Nc2nccs2)s1 (stereo unspecified)	i	i	i	i	i
CC(C)c1nnc(NC(=O)CCC(=O)NC2CCCc3ccccc32)s1 (stereo unspecified)	i	i	11	i	i
COc1cccc(-c2ccc(NC(=O)C3CCCN(CCCn4cccn4)C3)cc2)c1 (stereo unspecified)	i	i	10	i	i
O=S(=O)(NC1CC1)c1ccc(Br)cc1N1CCC[C@H]1CO	i	i	i	nt	nt
COc1ccc(-n2cc(CNCCc3nc(C)cc(C)n3)c(-c3ccccc3Cl)n2)cc1	i	i	i	i	i
CNC(=O)c1ccc(NC(=O)/C=C/c2cccc(F)c2)cc1	i	i	14.0	i	i
COc1cccc(NC(=O)Nc2nnc(CC(=O)Nc3ccccc3)s2)c1	i	i	23	i	i
COc1ccc(Cc2nnc(NC(=O)Nc3ccc(F)cc3)s2)cc1	i	i	i	i	i
COc1cccc(Nc2nn3c(=O)c4ccccc4nc3s2)c1	i	i	23	i	nt
COc1cccc(CNC(=O)CCCSc2ccccc2)c1	i	i	i	i	i
Cn1cc(/C=C2\SC(=S)N(NC(=O)c3cccc(Cl)c3)C2=O)c2ccccc21	i	i	20	nt	i
C#CCn1c(=NC(=O)c2ccc(S(=O)(=O)N3CCCc4ccccc43)cc2)sc2cc(S(N)(=O)=O)ccc21	i	i	19	i	i
C=CCOc1ccc(/C=C/C(=O)Nc2ccc(C(=O)NC)cc2)cc1	i	i	24.5	i	i
COc1ccc(OCCOC(=O)Nc2ccccc2)cc1	i	i	33	i	i
CC1CCC(NC(=O)CCNC(=O)c2ccccc2)CC1 (stereo unspecified)	i	i	i	i	i
CCCc1nc2c3ccccc3ccn2c1Cc1ccc(OC)cc1C	i	i	nt	nt	nt
Nc1c(S(=O)(=O)c2ccccc2)c2nc3ccccc3nc2n1/N=C/c1cccc(O)c1	i	i	25	i	i
Cc1cc(OCc2cc(C(=O)N3CCCCCC3)no2)cc(C)c1Cl	i	i	11	i	i
COc1ccc(NS(=O)(=O)c2cc(NC(=O)CNC(=O)c3ccc(C)s3)ccc2Cl)cc1	i	i	i	i	i
COc1ccc(C(=O)c2cc(OC)c(OC)c(OC)c2)cc1OC	i	i	i	nt	nt
SMILES	FAS-TE inh	MPTP inh	NR3A LBD binder	beta cell repl	pCIP destab
COc1ccc(Nc2nc(-c3ccc4c(c3)NC(=O)CO4)cs2)cc1	i	i	15	i	i
Cc1cc2nc(-c3nnnn3C3CCCCC3)c(=O)[nH]c2cc1C	i	i	nt	nt	nt
NC(=S)N/N=C\c1ccc(-c2cccc(Cl)c2Cl)o1	i	i	27	i	i
O=c1[nH]c(-c2ccccc2)cs1	i	i	11	i	i
O=C(/C(=N/N=C/c1ccc(O)c(O)c1)c1ccccc1)c1ccccc1	i	i	21.2	i	i
O=C(Nc1nc2ccccc2s1)c1ccc2sc([C@H]3C[C@H](O)[C@@H](CO)O3)nc2c1	i	i	nt	nt	nt
CCN(CC)CCNC(=O)c1cccc(NC(=O)C(=O)c2ccccc2NC(C)=O)c1	i	i	i	i	i
O=C(Nc1ccc2oc(-c3ccncc3)nc2c1)c1ccccc1F	i	i	i	i	i
COc1cc(NC(=O)c2cccc3c(-c4cccnc4)coc23)cc(OC)c1OC	i	i	nt	nt	nt
O=C(NCCN1CCC(n2c(=O)[nH]c3ccccc32)CC1)c1ccc(Cl)c(Cl)c1	i	i	nt	nt	nt
